DT40 TDP1 CPT: qHTS for Inhibitors of human tyrosyl-DNA phosphodiesterase 1 (TDP1): qHTS in cells in presence of CPT; AID 686979, 2013; chicken DT40 Tdp1-/-;hTDP1 cells + 20 nM CPT, ATP luminescence, 48 h; 420,000 compounds, 12% hits; Potency, µM (highest dose often 46.2 µM), inactives show at the highest dose activity change, negative = growth inhibition, hits mostly inhibitors; further: nearly all actives have a fitted effect of over 55% in size
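Chicken DT40 Tdp1-/- cells complemented with human TDP1, 400 cells/well, exposed to compounds plus 20 nM camptothecin for at least 48 h at 37 C; viability read as ATP content by CellTiter-Glo luminescence.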
TDP1 cell noCPT: qHTS for Inhibitors of human tyrosyl-DNA phosphodiesterase 1 (TDP1): qHTS in cells in absence of CPT | 420,000 compounds, 15% hits | Potency, µM (titrated, usually from 46.2 µM), for the others: top-dose activity change, negative = growth inhibition, most hits filed as inhibitors | DT40 Tdp1-/- hTDP1 cells, no CPT, ATP luminescence, 48 h | AID 686978, 2013; further: nearly all actives have a fitted effect of over 55% in size
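A cellular qHTS used chicken DT40 cells lacking endogenous Tdp1 but carrying stably transfected human TDP1. Compounds were applied without camptothecin, and cell growth kinetics were judged by ATP-dependent luminescence after ≥48 hr.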
HT1080 IDH1KD tx: qHTS for induction of synthetic lethality in tumor cells producing 2HG: qHTS for the HT-1080-IDH1KD cell line. 360,000 compounds, 2% hits. Potency, µM (doses to about 46.1 µM), without a hit: at the highest dose activity, negative = toxicity, usual class: cytotoxic. HT-1080 IDH1 knockdown viability, ATP luminescence, 48 h;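 further: 0% = DMSO wells and -100% = cell-free medium wells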
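Luminescent ATP read-out (CellTiter-Glo, 10 min at room temperature) after 48 h compound exposure at 37 °C gave viability of IDH1-knockdown HT-1080 cells. Activity was normalised to DMSO and cell-free wells, then fitted as concentration-response curves.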
KB-V1 cytotox: qHTS assay for MDR1-selective chemotherapeutics: Primary screen using the drug-selected MDR subline cells KB-V1; KB-V1 MDR cells viability, CellTiter-Glo, 72 h; Potency, µM (top dose mostly 46.1 µM), hits mostly cytotoxic; 400,000 compounds, 3.4% hits; AID 1347076, 2019; further: nearly all actives have a fitted effect of over 60% in size
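KB-V1 cells (P-gp-expressing MDR subline of KB-3-1) in phenol-red-free DMEM with 10% FBS were exposed to library compounds over a concentration series for 72 h at 37 degrees C. Viability read by CellTiter-Glo luminescence; concentration-effect curves fitted after normalization.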
KB-3-1 cytotox: qHTS assay for MDR1-selective chemotherapeutics: Primary screen using the parental adenocarcinoma cell KB-3-1; 400,000 compounds, 1.4% hits; Potency, µM (highest dose often 46.1 µM), actives largely listed as cytotoxic; KB-3-1 viability, CellTiter-Glo ATP luminescence, 72 h; further: nearly all actives have a fitted effect of over 60% in size
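Multi-concentration cytotoxicity screen in KB-3-1 cells grown in DMEM lacking phenol red with 10% FBS. After 72 h at 37 °C with compound, ATP-dependent luminescence was recorded.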
HT1080NT lethal: qHTS for induction of synthetic lethality in tumor cells producing 2HG: qHTS for the HT-1080-NT fibrosarcoma cell line | HT-1080-NT fibrosarcoma viability, CellTiter-Glo ATP luminescence, 48 h | Potency, µM (series often up to 46.1 µM), for the others: top-dose activity, negative = less viability, usual class: cytotoxic | 360,000 compounds, 1.6% hits | AID 686970, 2013;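 further: NT is the 2HG producing partner of a matched IDH1 knockdown line; 0% = DMSO-treated cells and -100% = media-only wells without cells; nearly all actives have a fitted effect of over 55% in size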
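Luminescent CellTiter-Glo readout after 48 hours of compound exposure at 37 degrees C defined viability of HT-1080-NT cells. Activity was normalized to DMSO wells and cell-free media wells; concentration-response curves were fitted and assigned curve classes.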
Numbers without * were called inactive; i = inactive; ? = inconclusive; / = no result given; [ ] = remark or other dose. An excerpt weighted towards active compounds, which were near 19% of everything screened. The call rests on the fitted dose curve; in most records, active means well fitted curve in the direction sought with a large enough effect; inconclusive means small, poorly fitted or top-dose-only effect, or another doubt; inactive means no such curve, though single readings can be large; an effect the other way counts as inactive or inconclusive. Unless noted, on the % scale 0 is the no-effect control and ±100 the full control effect; potency means the concentration at half of the fitted maximal effect.

SMILES	DT40 TDP1 CPT	TDP1 cell noCPT	HT1080 IDH1KD tx	KB-V1 cytotox	KB-3-1 cytotox	HT1080NT lethal
C/C=C(\CS(=O)(=O)c1ccccc1)S(=O)(=O)c1ccccc1	?	29µM*	?	i	?	-24%
CC(CC(=O)Nc1nnc(C(C)(C)C)s1)c1ccccc1 (stereo unspecified)	-14%	?	-2%	i	i	-5%
CCCCCn1c(=O)[nH]c2cc(C(=O)N3CCN(c4ccc(OC)cc4)CC3)ccc2c1=O	9.2µM*	18µM*	/	i	i	/
COc1cc(SSc2cc(OC)cc([N+](=O)[O-])c2N)c(N)c([N+](=O)[O-])c1	4.6µM*	4.1µM*	-12%	?	?	-1%
CC(=O)N1CCc2cc(S(=O)(=O)NC(Cc3ccccc3)C(=O)NCc3ccccc3Cl)ccc21 (stereo unspecified)	-6%	-20%	/	i	i	/
O=C(Nc1cccc(C(F)(F)F)c1)Nc1ccc(N2CCCC2)c(S(=O)(=O)Nc2ccccc2Cl)c1	3.3µM*	2.9µM*	8.2µM*	8.2µM*	7.3µM*	?
COC(=O)C(C)NC(=O)N1CCN(c2nnc(C)c3c(C)n(-c4ccc(Cl)cc4)nc23)CC1 (stereo unspecified)	?	23µM*	/	i	i	/
CCCCN1CC(=O)N2[C@H]3c4ccc(OC)cc4OC[C@@H]3[C@H](c3ccccc3)[C@]2(C)C1=O	?	23µM*	0%	i	i	0%
CN(C)S(=O)(=O)c1ccc(NC(=O)C2CC(=O)N(Cc3ccccc3Cl)C2)cc1 (stereo unspecified)	8%	0%	-2%	i	i	-15%
CC(=O)c1cccc(-c2ccnc3c2CC(C(=O)NCc2ccccc2)O3)c1 (stereo unspecified)	0.73µM*	0.65µM*	?	i	?	?
CCOc1ccc(Nc2nc(N)nc(CSC(=S)N3CCN(c4ccccc4)CC3)n2)cc1	15µM*	18µM*	-9%	i	?	-11%
CCOc1ccc(-c2c(C)nn3c(C)c(C(=O)Nc4cccc(Cl)c4C)cnc23)cc1OCC	?	?	/	i	i	/
Cc1c(C)n(-c2ccc(Cl)cc2)c2ncnc(N)c12	?	?	-4%	i	i	-6%
Cc1cc(C)n(CCCN2C(=O)c3cccc4cccc(c34)C2=O)n1	11%	?	-5%	i	i	-3%
NC(=O)C1CCN(c2ccc(C(F)(F)F)cn2)CC1	7%	-5%	13%	i	i	?
C#CCNC(=O)C[C@@H]1C[C@@]2(C(=O)OC)CC(C)(C)CC=C2N(CCc2ccc(OC)c(OC)c2)C1=O	?	-25%	-3%	?	i	0%
O=c1cnc2cnc(Nc3ccccc3)nc2n1C[C@H]1CCCO1	8.2µM*	9.2µM*	/	/	/	/
O=c1[nH]c(CSc2nc3ccccc3s2)nc2ccccc12	-22%	2%	-10%	i	i	-15%
COC(=O)[C@@]12C[C@@H](CC(=O)NCc3ccc(OC)c(OC)c3)C(=O)N(Cc3cccc4ccccc34)C1=CCC(C)(C)C2	?	?	-28%	21µM*	i	?
Cc1ccc(N2CCN(C(=O)c3c4c(nc5ccccc35)C(=O)N(C3CCCCC3)C4)CC2)c(C)c1	9.2µM*	10µM*	/	i	i	/
